Measured potencies and affinities stand elsewhere.
Target: Peroxisome proliferator-activated receptor gamma (Homo sapiens) (UniProt P37231)
Experiment: PPARg transcriptional activation, reporter cells – cell-based, luminescence, assay provider, dose response (AID 504447)
Conditions: luciferase luminescence, partial agonism; series mostly up to 5 µM; fold change activation: at the top concentration; call rule not given here

Sequence of Peroxisome proliferator-activated receptor gamma (Homo sapiens) (P37231 whole entry, looked up): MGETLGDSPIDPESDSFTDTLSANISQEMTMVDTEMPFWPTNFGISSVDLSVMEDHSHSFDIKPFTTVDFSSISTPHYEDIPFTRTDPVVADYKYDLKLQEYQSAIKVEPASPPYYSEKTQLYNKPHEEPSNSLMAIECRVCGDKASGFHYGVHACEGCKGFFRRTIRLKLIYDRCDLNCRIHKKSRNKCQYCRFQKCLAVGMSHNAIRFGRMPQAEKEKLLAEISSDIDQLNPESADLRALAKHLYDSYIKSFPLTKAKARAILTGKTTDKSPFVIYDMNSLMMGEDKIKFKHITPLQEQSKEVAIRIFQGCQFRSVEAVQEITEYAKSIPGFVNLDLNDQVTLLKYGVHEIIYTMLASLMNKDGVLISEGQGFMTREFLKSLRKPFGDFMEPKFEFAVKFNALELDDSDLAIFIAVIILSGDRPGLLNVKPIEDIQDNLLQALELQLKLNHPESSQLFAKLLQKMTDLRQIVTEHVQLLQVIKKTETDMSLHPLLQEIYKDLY

Fold change activation, inactive:
Cc1ccc(-c2nnc(Nc3ccc(O)cc3)c3ccccc23)cc1S(=O)(=O)NCCO 1.09 fold
COc1ccc(C=NNS(=O)(=O)c2ccc(F)cc2)cc1COc1cc(F)ccc1[N+](=O)[O-] 1.08 fold
O=C(COc1coc(CN2CCc3ccccc3C2)cc1=O)Nc1ccc(F)cc1F 1.06 fold
CCC(=O)c1ccc(OCC(=O)OC(C)C(=O)Nc2c(C)n(C)n(-c3ccccc3)c2=O)cc1 (stereo not drawn) 1.08 fold
O=C(O)CCN1C(=O)/C(=C/c2ccc(C(F)(F)F)cc2C(F)(F)F)SC1=S 0.98 fold
Cc1ccccc1NC(=O)CC1C(=O)Nc2ccccc2N1CC(=O)N(C)C1CCS(=O)(=O)C1 (stereo not drawn) 1.14 fold
O=C(Nc1c(C(=O)Nc2ccc3c(c2)OCCO3)cnn1-c1ccccc1Cl)c1ccco1 1.34 fold
O=C(c1cccc(N2C(=O)C3C4C=CC(C4)C3C2=O)c1)N1CCN(c2ccccc2Cl)CC1 (stereo not drawn) 0.9 fold
COc1cc(C2/C(=C(/O)c3ccc(F)cc3)C(=O)C(=O)N2CCCC(=O)O)ccc1O (stereo not drawn) 0.97 fold
COc1ccc(CN(Cc2ccccn2)C(=O)CN2C(=O)C(C)Oc3ccccc32)cc1 (stereo not drawn) 1.05 fold
CCOc1cccc(/C(O)=C2/C(=O)C(=O)N(Cc3ccco3)C2c2ccncc2)c1 (stereo not drawn) 0.91 fold
O=C(CSc1nc(=O)n(CCCN2CCOCC2)c2c1CCC2)Nc1cccc(F)c1 1.04 fold
O=C(O)CCN1C(=O)/C(=C/c2ccccc2Cl)SC1=S 0.99 fold
COc1ccc(CNC(=O)Cn2c(=O)n(CCC(=O)N3CCCCC3)c(=O)c3sccc32)cc1 1.15 fold
COc1ccccc1NC(=O)C(=O)c1cn(CC(=O)N2CCOCC2)c2ccccc12 1.03 fold
O=C(c1nc2ccccn2c1CN1CCCC(O)C1)N1CCN(C2CCCCC2)CC1 (stereo not drawn) 1.15 fold
O=C1CC(N2CCN(Cc3ccc4c(c3)OCO4)CC2)C(=O)N1Cc1ccc(N2CCCC2=O)cc1 (stereo not drawn) 1.06 fold
COc1ccc(S(=O)(=O)N2CCCCC2)cc1NC(=O)C1CSC2(C)CCC(=O)N12 (stereo not drawn) 1.1 fold
Cc1cc(N2C(=O)C(O)=C(C(=O)c3cccs3)C2c2cccc(Br)c2)no1 (stereo not drawn) 1.07 fold
O=C1C(=O)N(CCCn2ccnc2)C(c2ccc(Cl)cc2)/C1=C(\O)c1ccc2c(c1)OCCO2 (stereo not drawn) 1.01 fold
CC(Oc1ccc2c(c1)oc(=O)c1ccccc12)C(=O)NC(Cc1c[nH]c2ccc(O)cc12)C(=O)O (stereo not drawn) 0.99 fold
Cc1c(-n2cc(C(=O)c3cc(F)ccc3O)cc(C#N)c2=O)c(=O)n(-c2ccccc2)n1C 1.05 fold
Cc1ccc2nc(N3C(=O)C(O)=C(C(=O)c4ccco4)C3c3ccc(O)cc3)sc2c1 (stereo not drawn) 1.1 fold
